Among the data in PubChem BioAssay (NCATS) are outcome values, retold here.

Active and inactive are the calls of the source. How the calls were made is not given here.

This experiment is described as follows: qHTS assay for small molecule activators of the human pregnane X receptor (PXR) signaling pathway (AID 720659). To be noted: DPX-2 HepG2 CYP3A4-luciferase, 24 h; series mostly up to 92.3 µM. (In general: Quantitative high-throughput screening tests each substance at several concentrations.)
As for `CC(C=CC1=C(C)CCCC1(C)C)=CC=CC(C)=CC(=O)Nc1ccc(O)cc1`, the result was inactive.
As for `OC[C@@H](O)[C@@H](O)[C@H](O)[C@@H](O)CO`, the compound was classed as inactive.
In the case of `O=C1c2cccc(O)c2C(=O)c2c(O)cc(CO)cc21`, the outcome was inactive.
Consider `Cc1cc(O)c2c(c1)C(=O)c1cccc(O)c1C2=O`, for which the compound was classed as inactive.
